An excerpt weighted towards active compounds, which were near 5.9% of everything screened.
HSP90 inh: blocks HSP90-mediated luciferase refolding in reticulocyte lysate. Rabbit reticulocyte lysate, luciferase refolding luminescence, 3 h. 0.91% of 290,000 active. inhibition, % at 5.6 µM;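 active = inhibition above the screen-wide mean plus 3 SD, computed separately per campaign, cut at about 16% in these data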;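 also: 0% = DMSO wells and 100% = 60 µM geldanamycin wells; inhibitors lower the luminescence because luciferase stays unfolded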
HSF1 activator: increases HSF-1 driven luciferase reporter signal; activation, % at 9 µM; 1.7% of 300,000 active; AID 504408; NIH3T3-HGL HSF-1 luciferase reporter, MG132, 8 h; 100% = twice DMSO control signal;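 active = mean replicate activation of at least 50% with a set share of replicates each reaching 50%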;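 also: 0% = median of the neutral control wells and 100% = twice that signal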
AHR act: activates the human aryl hydrocarbon receptor | activation, % at 5 µM | P35869 | AID 2796 | 2.5% of 320,000 active | AHR-responsive luciferase reporter cells, luminescence; in the data active = activation above about 47%;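 also: 0% = vehicle wells and 100% = reference agonist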
HSF1 inh: HSF1 inhibition; NIH3T3-HGL HSE-luciferase, MG132-induced, luminescence 8 h; active compounds read low; 0.77% of 300,000 active; activity change, negative = inhibition, % at 7.5 µM (by protocol);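 active = more than half of replicate wells show activity change below -50%, luminescence cut by over half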;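 also: luciferase reports HSF-1 transcriptional activity via heat shock element; 0% = median of DMSO wells and -100% = zero luminescence signal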
NR0B1 inh: inhibits human nuclear receptor DAX1 | HEK293 Gal4-DAX1 luciferase reporter, luminescence | 0.99% of 340,000 active | AID 504766 | inhibition, % at 6.75 µM | P51843;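 active = inhibition above the mean over all tested compounds plus 3 SD, cut at about 4.2% in these data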;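 also: 0% = DAX1-transfected cells with DMSO and 100% = empty-vector control cells with DMSO; inhibition shows as a rise in luminescence from relieved DAX1 repression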
Target sequence (P51843 207-470 limits assumed): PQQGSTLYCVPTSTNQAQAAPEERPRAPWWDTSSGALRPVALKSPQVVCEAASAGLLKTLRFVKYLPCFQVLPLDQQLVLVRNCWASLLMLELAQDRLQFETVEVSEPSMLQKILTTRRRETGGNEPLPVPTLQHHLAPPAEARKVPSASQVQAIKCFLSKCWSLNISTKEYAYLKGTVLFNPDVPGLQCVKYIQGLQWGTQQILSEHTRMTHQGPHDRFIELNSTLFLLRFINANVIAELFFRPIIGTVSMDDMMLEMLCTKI
FXN GAA850 act: increases GAA850 frataxin promoter reporter activity | AID 540364 | 0.56% of 360,000 active | HEK293 lucGAA850 FXN promoter luciferase reporter, 24 h; percent of 10 µM SAHA response | activation, % at 6 µM;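 active = activation above the average of all compounds screened plus 3 SD, cutoff fixed separately per campaign, cut at about 7.5% in these data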;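 also: 0% = DMSO wells and 100% = 10 µM SAHA wells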
* = called active by the depositor; · = no result shown.

SMILES	HSP90 inh	HSF1 activator	AHR act	HSF1 inh	NR0B1 inh	FXN GAA850 act
Cc1nn(-c2ccccc2)c2c1C(c1cccs1)C(C#N)=C(N)O2 (stereo unspecified)	13	-14	55*	1	-1	3
COc1cc(NC(=O)C2=C(N3CCOCC3)/C(=C\c3ccc(Br)cc3)CC2)cc(OC)c1OC	6	97*	2	72	-1	2
Cc1cc(C(=O)N/N=C/c2cc(Br)ccc2OC(=O)c2ccccc2Cl)n[nH]1	-4	29	65*	5	-1	-2
COc1ccccc1CNC(=O)C1(C)CCCCN1C (stereo unspecified)	·	·	·	·	·	1
O=C(Nc1ccccc1Cl)c1csc(-c2cccnc2)n1	-1	23	48*	6	5.0*	4
COc1ccccc1NC(=O)N(Cc1ccco1)Cc1cc2ccc(C)c(C)c2[nH]c1=O	4	108*	27	79	-4	-1
Cc1ccc(NC(=O)CCN2C(=O)c3cccc4cccc(c34)C2=O)cc1	2	24	47	-4	3	0
CC(=O)N1c2ccc(S(=O)(=O)N(C)CC(=O)Nc3ccccc3C)cc2CC1C (stereo unspecified)	-3	-70	3	-61*	-1	0
CCN1C(=O)/C(=C/C=C2\N(CC)c3cc(S(=O)(=O)N(C)C)ccc3N2c2ccccc2)SC1=S	5	10	2	1	1	3
O=C(NCC(=O)N1CCOCC1)c1ccccc1	-1	-20	0	0	0	1
CC(C)(C)c1ccc(C(=O)N2CCC2(C)C(=O)NS(=O)(=O)c2ccc(C#N)cc2)cc1 (stereo unspecified)	·	·	·	·	·	0
O=C(CCCCCN1C(=O)c2ccccc2C1=O)Nc1ccccc1	2	-6	-1	-2	1	-1
Cc1cc2cc(CN(Cc3ccco3)C(=S)NCC3CCCO3)c(=O)[nH]c2cc1C (stereo unspecified)	-2	70*	3	46	1	3
COc1ccc(C(=O)Nc2nc3cc4c(cc3s2)OCCO4)c(OC)c1	0	-67	-1	-61*	-1	0
CCN(CC)S(=O)(=O)c1ccc(C(=O)Nc2cc(S(=O)(=O)N3CCOCC3)ccc2O)cc1	·	·	1	·	0	1
Cc1cc(NC(=O)CSc2nc(N)c(NC(=O)c3ccco3)c(=O)[nH]2)no1	3	4	2	2	7.5*	2
O=C(COc1ccc(Cl)cc1)NCCN1CCCCC1	0	-64	2	-55*	-1	-2
COc1ccc(CCNC(=O)Cc2ccc(Cl)cc2)cc1OC	-6	8	1	1	0	0
CCOC(=O)C1CCN(C(=O)c2cc(S(=O)(=O)N3CCOCC3)ccc2C)CC1	·	·	15	·	0	0
O=C(c1cc2cc(Cl)ccc2oc1=O)N1CCCC1	1	-11	-2	-5	-2	-3
O=[N+]([O-])c1ccccc1/C=N/OCc1ccccc1	1	37	-9	21	1	6
CCOc1ccc(NS(=O)(=O)c2ccc(C(=O)N(C)CC(=O)Nc3ccc(C)cc3)cc2)cc1	·	59*	0	30	-1	-2
COc1ccc(CCNC(=O)CN(c2ccc(OC)cc2)S(C)(=O)=O)cc1	7	-2	2	2	6.4*	0
Cn1ccc(C(=O)N/N=C/c2ccncc2)n1	1	78*	·	35	0	2
Nc1c(Br)c(=O)[nH]c(=O)n1-c1ccc(F)cc1	0	3	2	-2	2	0
SMILES	HSP90 inh	HSF1 activator	AHR act	HSF1 inh	NR0B1 inh	FXN GAA850 act
Cc1cccc(CN2CCC(C(=O)Nc3cccc(-c4cscn4)c3)CC2)n1	2	82*	20	40	-1	1
O=C(NCc1ccc(F)cc1)c1ccncc1	-1	2	4	-4	4.4*	-1
COc1cc(=O)[nH]c(SCC(=O)Nc2nc3c(s2)CCCC3)n1	9	-89	1	-86*	0	0
O=c1[nH]c(SCc2cccc(F)c2)nc2c1CCCC2	0	63*	26	33	0	-2
CCC(C)(C)NC(=O)C(c1ccc(C)cc1)N(CC1CCCO1)C(=O)c1csnn1 (stereo unspecified)	0	19	-1	0	1	4
O=C(Oc1cccc2c(O)cccc12)c1ccccc1	-3	48	11	16	0	2
CCc1ccc(-c2cc(N)n(-c3ccccc3)n2)cc1	3	-9	·	-5	5.5*	5
Cc1nn(-c2ccccc2)c2nc(-c3ccncc3)cc(C(=O)NCc3ccco3)c12	0	11	65*	-4	-1	3
CCN(CC(=O)NCCC1=CCCCC1)S(=O)(=O)c1ccccc1	3	-17	1	-2	-1	3
O=C(CN1C(=O)C2C3CCC(C3)C2C1=O)OCC(=O)c1ccc(Br)cc1 (stereo unspecified)	2	-3	-1	-4	1	2
CC(C)(C)c1cc(C(c2cccnc2)N2CCN(CCO)CC2)cc(C(C)(C)C)c1O (stereo unspecified)	-2	76*	0	63	0	-1
CS(=O)(=O)N(CC(=O)O)c1ccc(C23CC4CC(CC(C4)C2)C3)cc1	-3	-72	-1	-65*	0	3
CCCN(CC(=O)Nc1cccc(Br)c1)CC(=O)Nc1ccc(F)c(F)c1F	3	1	10	4	-1	2
O=C(/C=C/c1ccccc1)NCC(=O)N/N=C/c1ccco1	4	-6	1	-9	0	2
Cc1ccsc1C(=O)OCc1csc(-c2ccccc2)n1	0	59*	18	22	1	5
CCC1CCc2sc(C(=O)NCC(c3ccc(OC)cc3)N3CCOCC3)cc2C1 (stereo unspecified)	·	·	6	·	0	0
COc1ccc(CCNC(=O)Nc2ccc3c(c2)c(=O)n(C)n3CC=C(C)C)cc1OC	·	·	·	·	·	1
Cc1nc(NCCc2ccc(Cl)cc2)c2nnn(Cc3ccccc3)c2n1	-1	-15	1	-5	0	1
CN(C)N1C(=O)CC(N2CCCCC2)C1=O (stereo unspecified)	3	-10	2	-1	2	2
Cc1ccccc1OCC(=O)Nc1ccc([N+](=O)[O-])cc1	0	-77	-3	-70*	0	1
NC(CSC1(c2cccc3ccccc23)c2ccccc2-c2ccccc21)C(=O)O (stereo unspecified)	·	·	·	·	0	0
CCCCN(C)C(=O)c1nc2ccccn2c1CN1CCC[C@H]1C(=O)OC	2	7	3	-5	2	-1
CCC(C)[C@H]1CNCCN1CCC12CC3CC(CC(C3)C1)C2 (stereo partly specified)	·	·	-3	·	1	2
COc1cccc(OC)c1C(=O)Nc1nc2ccc(S(C)(=O)=O)cc2s1	2	-11	5	-4	2	0
